Measurements from PubChem BioAssay (EPA / NIEHS).
The source made the active and inactive calls. How the source made its calls: active means hit-call score of the fitted dose curve at least 0.9, where 1 is the maximum; inactive means score below 0.9.

molecular target: Myc proto-oncogene protein (Homo sapiens) (UniProt P01106); test: ATG_Myc_CIS: Attagene CIS-FACTORIAL HepG2 Assay for human Myelocytomatosis (Myc) Proto-Oncogene Transcription Factor (AID 2282990); conditions: HepG2, Attagene cis-reporter transcription factor activity; actives raise or lower the signal
Protocol: ATG_CIS is a cell-based, multiplexed-readout assay that uses HepG2, a human liver cell line, with measurements taken at 24 hours after chemical dosing in a 24-well plate.ATG_Myc_CIS is one of 52 assay component(s) measured or calculated from the ATG_CIS assay. It is designed to make measurements of mRNA induction, a form of inducible reporter, as detected with fluorescence intensity signals by Reverse transcription polymerase chain reaction (RT-PCR) and Capillary electrophoresis technology.Data from the assay component ATG_Myc_CIS was analyzed into 1 assay endpoint. This assay endpoint, ATG_Myc_CIS, was analyzed with bidirectional fitting relative to DMSO as the negative control and baseline of activity. Using a type of inducible reporter, measures of mRNA for gain or loss-of-signal activity can be used to understand the reporter gene at the transcription factor-level as they relate to the gene MYC. Furthermore, this assay endpoint can be referred to as a primary readout, because this assay has produced multiple assay endpoints where this one serves a reporter gene function. To generalize the intended target to other relatable targets, this assay endpoint is annotated to the dna binding intended target family, where the subfamily is basic helix-loop-helix leucine zipper.
Human liver HepG2 cells are transiently transfected with multiple reporter transcription units (MRTUs) in 6-well plates using FuGene 6 reagent (Roche; 3 ml FuGene/1 mg DNA). The MRTU constructs are regulated by a cis-regulating element (promoter). […] A major difference between the CIS and TRANS system is that in CIS activities of endogenous TFs are measured, whereas the TRANS assay evaluates changes in activities of exogenous, chimeric NR-Gal4 proteins. […] At the end of 24 hour incubation, total RNA was isolated using TriZol reagent (Invitrogen). The isolated RNA is then reverse-transcribed using oligo(dT) primer and Mo-MLV reverse transcriptase (Invitrogen) with DNAse I (Ambion) treatment for 30 min. The one-tenth of the produced cDNA was amplified by PCR using Taq DNA polymerase (Invitrogen) and two reporter sequence-specific primers. The PCR products were fluorescently labeled by primer extension with 6-arboxyfluorescein (6-FAM) 5'-labeled reporter sequence-specific primer (2 min at 95 C, 20 s at 68 C and 10 min at 72 C) and these products were digested with 5U of HpaI (New England Biolabs) for 2h at 37 C. The fragments were purified using Qiaquick PCR columns (Qiagen), analyzed on an ABI 3130xL genetic analyzer (Applied Biosystems) with peak positions identified by using a set of X-rhodamine (ROX)-labeled MapMarker1000 molecular weight standards (BioVentures). The raw capillary electrophoresis data was processed using Attagraph software (Attagene).

Chain of Myc proto-oncogene protein (Homo sapiens) (P01106 whole entry, looked up): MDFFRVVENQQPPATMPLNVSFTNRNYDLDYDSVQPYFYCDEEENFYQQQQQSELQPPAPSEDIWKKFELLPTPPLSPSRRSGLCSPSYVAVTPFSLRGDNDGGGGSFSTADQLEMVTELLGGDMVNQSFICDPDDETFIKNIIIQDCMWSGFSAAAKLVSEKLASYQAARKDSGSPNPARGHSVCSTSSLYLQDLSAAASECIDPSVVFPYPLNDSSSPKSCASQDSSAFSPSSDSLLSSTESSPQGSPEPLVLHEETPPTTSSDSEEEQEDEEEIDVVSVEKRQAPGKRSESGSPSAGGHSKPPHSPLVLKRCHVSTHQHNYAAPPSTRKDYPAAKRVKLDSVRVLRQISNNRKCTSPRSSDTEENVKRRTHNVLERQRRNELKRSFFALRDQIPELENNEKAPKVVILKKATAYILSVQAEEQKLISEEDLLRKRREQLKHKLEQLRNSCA

SMILES	outcome	AC50
C1CCC(NC2CCCCC2)CC1	inactive	
CC12CC1(C)C(=O)N(c1cc(Cl)cc(Cl)c1)C2=O (stereo not given)	inactive	
O=C(OC1CCCCC1)c1ccccc1C(=O)OC1CCCCC1	inactive	
CCC(=O)c1ccccc1	inactive	
CCC[CH2][Sn]([Cl])([Cl])[Cl]	inactive	
COP(=S)(OC)Oc1cc(Cl)c(Cl)cc1Cl	inactive	
Nc1ncc([N+](=O)[O-])s1	inactive	
C[C@@H]1C[C@@H]([C@H](O)CC2CC(=O)NC(=O)C2)C(=O)[C@@H](C)C1	inactive	
CC(=[OH+])/C=C(/C)[O-].CC(=[OH+])/C=C(/C)[O-].CC(=[OH+])/C=C(/C)[O-].[Al]	inactive	
ClC1=C(Cl)[C@]2(Cl)[C@@H]3[C@@H](Cl)[C@@H](Cl)C[C@@H]3[C@@]1(Cl)C2(Cl)Cl	inactive	
COP(=S)(OC)Oc1ccc(Sc2ccc(OP(=S)(OC)OC)cc2)cc1	inactive	
COC(=O)c1sccc1S(=O)(=O)NC(=O)Nc1nc(C)nc(OC)n1	inactive	
CCOP(=S)(OCC)Oc1ccc(S(C)=O)cc1 (stereo not given)	inactive	
CC(C)(OO)c1ccccc1	inactive	
O=[N+]([O-])c1ccc2c3c(cccc13)CC2	inactive	
O=[N+]([O-])c1ccc(O)c([N+](=O)[O-])c1	inactive	
CCOP(OCC)OCC	inactive	
O=C1C(Cl)=C(Cl)C(=O)c2ccccc21	inactive	
C=C(C)C(=O)[O][Sn]([CH2]CCC)([CH2]CCC)[CH2]CCC	inactive	
Cc1ccc2ccccc2c1C	inactive	

SMILES	outcome	AC50
CCCCCCCCC(=O)NCc1ccc(O)c(OC)c1	inactive	
O=C(O)C(F)(F)C(F)(F)C(F)(F)C(F)(F)C(F)(F)C(F)(F)C(F)(F)C(F)(F)C(F)(F)C(F)(F)F	inactive	
C[C@@H](Oc1ccc(Cl)cc1Cl)C(=O)O	inactive	
Cn1sc(Cl)cc1=O	inactive	
CN(C)P(=O)(N(C)C)N(C)C	inactive	
Nc1ccc(N=Nc2ccc(-c3ccc(N=Nc4c(S(=O)(=O)O)cc5cc(S(=O)(=O)O)c(N=Nc6ccccc6)c(O)c5c4N)cc3)cc2)c(N)c1	inactive	
O=C(CCl)CCl	inactive	
Cc1ccccc1C(=O)Nc1cccc(OC(C)C)c1	inactive	
ClC(Cl)=C(Cl)C(Cl)=C(Cl)Cl		119 µM (active)
CCCCCCCCCl	inactive	
Nc1ccc(Cl)cc1C(=O)c1ccccc1	inactive	
BrCCBr	inactive	
COP(=O)(OC)OC	inactive	
C=CC#N	inactive	
NNC(=S)NN	inactive	
CCOC(=O)Nc1cccc(OC(=O)Nc2ccccc2)c1	inactive	
Nc1ccc(-c2ccc(N)c(Cl)c2)cc1Cl	inactive	
O=Cc1cccc(Oc2ccccc2)c1	inactive	
CC(C)C1CCC(Cc2ccc(Cl)cc2)C1(O)Cn1cncn1 (stereo not given)	inactive	
Cc1ccccc1N	inactive	
